Assay outcomes: PubChem, several laboratories
Sampled rows, rich in hits. Any-hit rate of the full collection: about 3.4%.
HSP90 inh: inhibitors of HSP90 luciferase refolding in rabbit reticulocyte lysate. 290,000 tested, 0.91% active. AID 1789. luciferase refolding luminescence, 3 h. inhibition, % at 5.6 µM;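 active = inhibition above the screen-wide mean plus 3 SD, computed separately per campaign, cut at about 16% in these data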;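 note: 0% = DMSO wells and 100% = 60 µM geldanamycin wells; inhibitors lower the luminescence because luciferase stays unfolded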
AI-2 QS mod: modulates the Vibrio harveyi AI-2 quorum sensing system; 300,000 tested, 0.4% active; activity change, % at 7.5 µM; AID 2094; Vibrio harveyi JMH597 AI-2 luminescence/OD600 ratio, 9 h; active compounds read low; strain lacks LuxN and CqsS sensors; 0 = neutral-control median; in the data active = activity change below about -75%, passing the limit was not always enough;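 note: luminescence divided by OD600 gain over 9 h not by final OD600 alone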
SMARCA2 activ: SMARCA2 function activation, primary screen | MG213 cells, MMTV-luciferase reporter, dexamethasone, overnight | activation, % at 9.1 µM | 370,000 tested, 1% active; in the data active = activation above about 7.8%;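 note: 0% = vehicle wells and 100% = reference activator wells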
PG9 binder: binds the HIV-1 gp120 antibody PG9; 360,000 tested, 0.43% active; TR-FRET gp120-PG9 antibody binding; inhibition, % at 6.7 µM; in the data active = inhibition above about 8.5%
HSF1 inh: HSF1 inhibition. NIH3T3-HGL HSE-luciferase, MG132-induced, luminescence 8 h; active compounds read low. activity change, negative = inhibition, % at 7.5 µM (by protocol). 300,000 tested, 0.77% active. AID 2098;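 active = more than half of replicate wells show activity change below -50%, luminescence cut by over half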;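 note: luciferase reports HSF-1 transcriptional activity via heat shock element; 0% = median of DMSO wells and -100% = zero luminescence signal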
FXN GAA850 act: activators of GAA850 frataxin (FXN) promoter; HEK293 lucGAA850 FXN promoter luciferase reporter, 24 h; percent of 10 µM SAHA response; 360,000 tested, 0.56% active; AID 540364; activation, % at 6 µM;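 active = activation above the average of all compounds screened plus 3 SD, cutoff fixed separately per campaign, cut at about 7.5% in these data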;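 note: 0% = DMSO wells and 100% = 10 µM SAHA wells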
Starred values were filed as active, the others as inactive; . = no result shown.

SMILES | HSP90 inh | AI-2 QS mod | SMARCA2 activ | PG9 binder | HSF1 inh | FXN GAA850 act
O=S1(=O)C=C(Sc2nc3ccccc3s2)c2ccccc21 | 7 | -42 | . | . | -87* | .
CC(=O)c1cc(Cl)ccc1OCC(=O)NC1CCCC1 | . | . | 2 | 1 | . | 2
O=C(Nc1nc2ncccn2c1-c1ccc(C(F)(F)F)cc1)c1ccc(F)cc1 | . | . | -1 | . | . | .
O=C(COc1ccccc1)Nc1nnc(S(=O)(=O)N2CCCCCC2)s1 | 1 | 16 | -3 | -4 | -71* | 0
COc1cccc2c(N/N=C/c3ccccc3)cc(C)nc12 | -2 | 18 | 5 | -1 | 13 | 3
CCOc1ccc(NC(=O)C(c2ccccn2)N(C(=O)CCl)c2ccc(OCC)cc2)cc1 (stereo unspecified) | -3 | . | . | . | . | 5
S=c1[nH]c2cc(Cl)ccc2s1 | 0 | -78* | -2 | -1 | -13 | 4
COc1cccc(NC(=O)COc2ncnc3sc(C)c(C)c23)c1 | 0 | -76* | 1 | -1 | -9 | 3
COC(=O)c1cc2c(c3c4cc(F)ccc4n(S(=O)(=O)c4cccc(C)c4)c13)C(=O)N(Cc1ccco1)C2 | . | . | 3 | 0 | . | .
COc1ccc(CN2C(=O)c3ccccc3C2c2nnnn2C(C)C)cc1OC (stereo unspecified) | . | . | 7.8* | 0 | . | .
Cn1c(=O)[nH]c(=O)c2c1nc(SCCN1CCOCC1)n2Cc1ccccc1 | 0 | 15 | -3 | -1 | 2 | 2
CCc1cccc(OCC(=O)Nc2ccc(S(=O)(=O)Nc3onc(C)c3C)cc2)c1 | -3 | 20 | -1 | -1 | -79* | -1
N#Cc1c(NC(=O)CSc2ncccn2)oc(-c2ccccc2)c1-c1ccccc1 | 1 | 32 | 3 | -1 | -40 | 1
CN(C)CCNC(=O)c1coc(=O)c(Br)c1 | 3 | 11 | 0 | 0 | . | 3
COC(=O)[C@H]1C[C@@]2(Oc3ccc(Br)cc3)c3ccccc3N(C(=O)OC(C)(C)C)[C@H]2N1C(=O)OC(C)(C)C | . | . | -4 | . | . | .
CCC(C)N(C(=O)CSc1nnc(-c2cccnc2)n1C1CCCCC1)C(C)CC (stereo unspecified) | . | . | 3 | . | . | .
Cn1cc([N+](=O)[O-])c(C(=O)Nc2ccc3nc(-c4ccccc4)[nH]c3c2)n1 | -1 | 24 | 6 | -3 | -8 | 2
Clc1ccc(-c2nnc(SCc3cccc4ccccc34)n2Cc2ccco2)cc1 | . | . | 2 | . | . | .
Clc1ccc(SCCn2cncn2)cc1 | 3 | -15 | -5 | -1 | -14 | -2
Cc1ccc2oc(C(=O)N3CCC(C(N)=O)(N4CCCCC4)CC3)c(C)c2c1 | -2 | 13 | -3 | 0 | -76* | 0
NNC(=O)CNC(=O)CNS(=O)(=O)c1ccccc1 | -1 | 39 | 3 | -1 | -78* | 0
N#Cc1ccccc1NC(=O)COC(=O)c1ccc2c(c1)OCCO2 | 1 | 12 | 3 | 4 | 16 | 3
O=C1c2ccccc2C(=O)c2c1cccc2-n1nnc2ccccc21 | -2 | 13 | 0 | 0 | -2 | 1
N=C1C(c2nc3ccccc3[nH]2)=C(O)CN1c1ccc(CC(=O)O)cc1 | 0 | 10 | -2 | -6 | -54* | 1
COc1ccc(OCCCCn2c(CO)nc3ccccc32)cc1 | 1 | 13 | -2 | -1 | -54* | 2
SMILES | HSP90 inh | AI-2 QS mod | SMARCA2 activ | PG9 binder | HSF1 inh | FXN GAA850 act
Cc1cnc(NC(=O)c2cc3ccccc3o2)s1 | 38* | 13 | 1 | -3 | 11 | 3
Cc1nn(-c2ccccc2)c(N)c1C(O)(CSc1nccn1C)C(F)(F)F (stereo unspecified) | -1 | 13 | -2 | -1 | -91* | 0
CC(C)N1CCc2c(sc(NC(=O)c3ccc4ccccc4c3)c2C(N)=O)C1 | 3 | 23 | 5 | 0 | -60* | 3
CC[C@H](C)NC(=O)c1ccc(Cn2c(=S)[nH]c3c([nH]c4ccc(OC)cc43)c2=O)cc1 | -2 | -10 | -4 | 3 | -58* | 3
COc1ccc(Cn2nnnc2CN2CCc3ccccc3C2)cc1 | -3 | 6 | -5 | 0 | -61* | 1
O=C(O)CSc1ccccc1C(=O)O | 0 | 1 | 1 | -1 | -92* | 1
COc1cc(NC(=O)c2cccs2)c(C(=O)OCC(=O)c2cc(C)n(-c3ccc(F)cc3)c2C)cc1OC | -2 | -14 | -3 | 0 | -64* | -12
O=C(c1ccco1)N(Cc1cc2ccccc2[nH]c1=O)C1CCCCC1 | 3 | 146 | -1 | 0 | -82* | -2
Cc1ccc(C(=O)Nc2ncc([N+](=O)[O-])s2)cc1 | 80* | 16 | -6 | -3 | 6 | -10
CC(=O)C1=C(C)N(Cc2ccc(Br)cc2)C(=S)NC1c1ccc(F)cc1 (stereo unspecified) | . | . | -6 | 1 | . | .
CC(=O)N1CCC2(CC1)C/C(=N\NC(=S)Nc1ccccc1F)c1cc(O)ccc1O2 | 4 | 11 | -2 | 2 | -52* | -4
Cc1ccc2nc(Cl)c3nnnn3c2c1 | 0 | -86* | . | . | 15 | 5
COc1ccc(NS(=O)(=O)c2ccc3c(c2)NC(=O)CO3)cc1 | 0 | -81* | 0 | -2 | -4 | 1
O=c1c2ccccc2nc(SCc2ccc([N+](=O)[O-])cc2)n1-c1ccc(Cl)cc1 | 1 | 12 | -2 | -2 | 4 | 0
Cc1ccccc1N1CCN(C2=Nc3ccccc3Sc3ccccc32)CC1 | . | . | -5 | . | . | .
COC(=O)C1=C(C)N(Cc2cccc(C(F)(F)F)c2)C(=NCc2cc(OC)c(OC)c(OC)c2)NC1c1cccc(C(F)(F)F)c1 (stereo unspecified) | . | . | -2 | 0 | . | .
CC(O)c1nc2ccccc2n1Cc1nnc(-c2ccc(Cl)cc2)o1 (stereo unspecified) | -1 | 10 | 2 | 2 | -56* | 4
COc1ccccc1N=Nc1[nH]c2ccc(C)cc2c1O | 0 | 13 | 7.9* | 0 | -3 | 4
O=c1c(-c2ccccc2)c1-c1ccccc1 | 20* | 5 | . | . | 13 | .
O=C(/C=C/c1ccco1)NC(=S)Nc1ccccc1 | 1 | -77* | 3 | 0 | 16 | 2
CCn1c(NC(=O)c2ccco2)c(-c2ccccc2Cl)c(=O)c2ccccc21 | 0 | -6 | 8.0* | 0 | 0 | -1
Cc1ccc2nc(-c3ccc(NC(=S)NC(=O)C(C)C)cc3)sc2c1 | 0 | 7 | 6 | 2 | -4 | 7
N#CC1=C(N)N(c2ccc(Oc3ccccc3)cc2)C(=O)C1 | 1 | 6 | 2 | 0 | -89* | -2
COc1ccc(C(=O)C2CCCN(S(=O)(=O)c3ccccc3F)C2)c(C)c1 (stereo unspecified) | 1 | 22 | -2 | 2 | -77* | 1
Cc1ccc(-c2ccc(C(=O)O)c(C)n2)cc1 | 1 | 19 | -1 | 2 | -3 | -2
COCCCNc1ccn2nc(-c3ccc(OCCN4CCOCC4)cc3)cc2n1 | . | . | 7.9* | 1 | . | 1
COc1ccc(OC)c(-n2nnnc2SCC(=O)NCc2ccc3c(c2)OCO3)c1 | -2 | 17 | 0 | 0 | -72* | -2
